From PubChem BioAssay (Tox21)
Results filed as inconclusive are left out. A call without a number means that no potency is given here. Activity calls are given as the source filed them. Unless noted, the call rests on the fitted dose curve; in most records, active means well fitted curve in the direction sought with a large enough effect in the repeat runs; inconclusive means weak or mixed curves; inactive means no such curve, though single readings can be large; an effect the other way counts as inactive or inconclusive.

Assays:
[1] = qHTS assay to identify small molecule antagonists of the thyroid receptor (TR) signaling pathway (AID 743065); further: series mostly up to about 70 µM; nearly all actives have a fitted effect of over 55% in size
Procedure, shortened: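 GH3.TRE-Luc rat pituitary cells (two TREs driving luciferase) were dosed with compound, then stimulated with 1 nM T3 (final) for 23.5 h at 37 C. ONE-Glo luminescence was the read-out, with CellTiter-Fluor fluorescence as the cytotoxicity counter-screen.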

[2] = system: thyroid hormone receptor (rat, GH3 cells); assay: qHTS assay to identify small molecule agonists of the thyroid receptor (TR) signaling pathway (AID 743066; calls by dose curve)
[3] = target: Estrogen receptor (Homo sapiens) (UniProt P03372); assay: qHTS assay to identify small molecule antagonists of the estrogen receptor alpha (ER-alpha) signaling pathway (AID 743069; active means well fitted curve in the direction sought with a large enough effect in the signal ratio in the repeat runs, not every such curve was filed as active; the % refers to the signal ratio)
Estrogen receptor (Homo sapiens), sequence (P03372 whole entry, looked up): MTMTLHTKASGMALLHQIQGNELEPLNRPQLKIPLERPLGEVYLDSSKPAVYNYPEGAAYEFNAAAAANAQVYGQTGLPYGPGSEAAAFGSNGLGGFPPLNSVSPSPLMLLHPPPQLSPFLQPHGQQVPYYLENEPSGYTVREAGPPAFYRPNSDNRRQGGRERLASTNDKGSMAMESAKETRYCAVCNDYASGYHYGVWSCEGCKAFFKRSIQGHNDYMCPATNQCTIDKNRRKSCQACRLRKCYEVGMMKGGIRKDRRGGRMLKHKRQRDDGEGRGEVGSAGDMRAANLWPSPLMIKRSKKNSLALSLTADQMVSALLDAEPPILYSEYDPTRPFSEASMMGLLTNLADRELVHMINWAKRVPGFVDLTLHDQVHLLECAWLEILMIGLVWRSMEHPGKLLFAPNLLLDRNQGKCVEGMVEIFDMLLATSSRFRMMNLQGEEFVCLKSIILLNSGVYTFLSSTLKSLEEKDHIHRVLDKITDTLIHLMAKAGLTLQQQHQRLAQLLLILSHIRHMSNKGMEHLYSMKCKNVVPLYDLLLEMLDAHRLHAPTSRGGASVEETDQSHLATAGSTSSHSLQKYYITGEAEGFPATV
Procedure, shortened: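 Beta-lactamase FRET fluorescence is read after 2 hr at room temperature with LiveBLAzer B/G substrate. Before that, ER-alpha-bla HEK293 cells sit 4 hr after plating, then receive compound plus 17beta-estradiol and incubate 18 hr at 37C.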

[4] = qHTS assay to identify small molecule antagonists of the estrogen receptor alpha (ER-alpha) signaling pathway - cell viability counter screen (AID 743074; calls by dose curve;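 further: HEK293 cells carrying ER-alpha-UAS-bla reporter stimulated with 17beta-estradiol; nearly all actives have a fitted effect of over 45% in size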)
[5] = target: Estrogen receptor (Homo sapiens) (UniProt P03372); assay: qHTS assay to identify small molecule agonists of the estrogen receptor alpha (ER-alpha) signaling pathway (AID 743075; calls by dose curve;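 further: HEK293 GripTite cells with ER-alpha and UAS-driven beta-lactamase reporter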)
[6] = target: Estrogen receptor (Homo sapiens) (UniProt P03372); assay: qHTS assay to identify small molecule agonists of the estrogen receptor alpha (ER-alpha) signaling pathway using the BG1 cell line (AID 743079); further: nearly all actives have a fitted effect of over 20% in size; further: potency means the concentration at half of the fitted maximal effect
[7] = qHTS assay to identify small molecule antagonists of the estrogen receptor alpha (ER-alpha) signaling pathway using the BG1 cell line - cell viability counter screen (AID 743081);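 further: compound given together with 17beta-estradiol as the ER stimulus; series mostly up to about 70 µM; nearly all actives have a fitted effect of over 45% in size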
Aromatase (Homo sapiens) = Aromatase (Homo sapiens) (UniProt P11511); assay: qHTS assay to identify aromatase inhibitors (AID 743083); further: series mostly up to about 70 µM; nearly all actives have a fitted effect of over 55% in size
Aromatase (Homo sapiens), sequence (P11511 whole entry, looked up): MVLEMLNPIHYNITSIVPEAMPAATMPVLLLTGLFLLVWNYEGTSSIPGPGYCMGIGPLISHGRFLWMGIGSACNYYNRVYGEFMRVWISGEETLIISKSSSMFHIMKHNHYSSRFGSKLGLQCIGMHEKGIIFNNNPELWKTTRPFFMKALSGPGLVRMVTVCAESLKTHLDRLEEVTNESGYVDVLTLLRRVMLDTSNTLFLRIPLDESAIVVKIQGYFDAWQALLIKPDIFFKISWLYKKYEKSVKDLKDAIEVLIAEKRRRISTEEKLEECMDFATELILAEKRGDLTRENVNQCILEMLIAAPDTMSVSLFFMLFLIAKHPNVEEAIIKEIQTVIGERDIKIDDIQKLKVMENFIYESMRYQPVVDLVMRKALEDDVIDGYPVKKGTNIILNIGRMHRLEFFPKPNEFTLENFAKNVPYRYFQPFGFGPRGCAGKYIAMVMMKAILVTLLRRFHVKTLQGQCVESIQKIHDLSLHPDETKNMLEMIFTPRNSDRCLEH

[8] = qHTS assay to identify aromatase inhibitors - cell viability counter screen (AID 743084);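 further: cells stimulated with testosterone during compound exposure; nearly all actives have a fitted effect of over 55% in size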
[9] = target: Aryl hydrocarbon receptor (Homo sapiens) (UniProt P35869); assay: qHTS assay to identify small molecule that activate the aryl hydrocarbon receptor (AhR) signaling pathway (AID 743085); further: nearly all actives have a fitted effect of over 15% in size; further: potency means the concentration at half of the fitted maximal effect;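 on activation: HG2L7.5c1 human HepG2 liver cells with stably integrated DRE-driven firefly reporter; series mostly up to about 70 µM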
Aryl hydrocarbon receptor (Homo sapiens), sequence (P35869 whole entry, looked up): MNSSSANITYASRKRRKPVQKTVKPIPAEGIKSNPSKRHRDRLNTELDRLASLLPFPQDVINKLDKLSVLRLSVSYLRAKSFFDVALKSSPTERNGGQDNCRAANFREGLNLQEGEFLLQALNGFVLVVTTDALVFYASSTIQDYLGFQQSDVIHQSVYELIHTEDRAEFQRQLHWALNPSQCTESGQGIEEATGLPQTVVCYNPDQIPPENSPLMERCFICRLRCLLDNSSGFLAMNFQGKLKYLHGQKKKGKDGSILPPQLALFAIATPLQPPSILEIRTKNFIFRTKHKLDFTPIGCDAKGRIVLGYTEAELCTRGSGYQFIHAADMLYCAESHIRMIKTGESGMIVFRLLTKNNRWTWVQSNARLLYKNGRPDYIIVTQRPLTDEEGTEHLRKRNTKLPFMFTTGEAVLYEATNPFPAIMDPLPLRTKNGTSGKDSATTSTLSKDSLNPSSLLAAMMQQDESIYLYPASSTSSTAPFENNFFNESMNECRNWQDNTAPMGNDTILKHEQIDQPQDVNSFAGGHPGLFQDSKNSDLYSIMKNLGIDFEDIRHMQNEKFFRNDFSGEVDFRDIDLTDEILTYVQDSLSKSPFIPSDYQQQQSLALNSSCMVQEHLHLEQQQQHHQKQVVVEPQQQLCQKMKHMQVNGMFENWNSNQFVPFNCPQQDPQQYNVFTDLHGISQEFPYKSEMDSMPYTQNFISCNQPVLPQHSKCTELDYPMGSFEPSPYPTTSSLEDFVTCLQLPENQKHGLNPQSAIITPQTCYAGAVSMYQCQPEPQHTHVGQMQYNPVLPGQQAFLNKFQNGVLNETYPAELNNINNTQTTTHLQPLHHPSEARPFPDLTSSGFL
Procedure, shortened: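 Measured in HG2L7.5c1 cells: CellTiter-Fluor signal (30 min incubation, 37C) for viability, then luciferase luminescence (30 min, room temperature). Compound contact time was 24 h at 37C, following a 5 h pre-incubation.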

[10] = qHTS assay to identify small molecule that activate the aryl hydrocarbon receptor (AhR) signaling pathway - cell viability counter screen (AID 743086);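 further: HepG2 liver cells carrying the AhR DRE luciferase reporter; series mostly up to about 70 µM; nearly all actives have a fitted effect of over 45% in size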
Procedure, shortened: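 HepG2-AhR-luc (HG2L7.5c1) cells, 4000/well, treated 24 h at 37 C with compound; viability measured as CellTiter-Fluor fluorescence after 30 min in the same wells as the luciferase read.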

[11] = target: Peroxisome proliferator-activated receptor gamma (Homo sapiens) (UniProt P37231); assay: qHTS assay to identify small molecule agonists of the peroxisome proliferator-activated receptor gamma (PPARg) signaling pathway (AID 743094; active means well fitted activation curve with a large enough effect in the signal ratio in the repeat runs, not every such curve was filed as active; the % refers to the signal ratio)
Peroxisome proliferator-activated receptor gamma (Homo sapiens), sequence (P37231 whole entry, looked up): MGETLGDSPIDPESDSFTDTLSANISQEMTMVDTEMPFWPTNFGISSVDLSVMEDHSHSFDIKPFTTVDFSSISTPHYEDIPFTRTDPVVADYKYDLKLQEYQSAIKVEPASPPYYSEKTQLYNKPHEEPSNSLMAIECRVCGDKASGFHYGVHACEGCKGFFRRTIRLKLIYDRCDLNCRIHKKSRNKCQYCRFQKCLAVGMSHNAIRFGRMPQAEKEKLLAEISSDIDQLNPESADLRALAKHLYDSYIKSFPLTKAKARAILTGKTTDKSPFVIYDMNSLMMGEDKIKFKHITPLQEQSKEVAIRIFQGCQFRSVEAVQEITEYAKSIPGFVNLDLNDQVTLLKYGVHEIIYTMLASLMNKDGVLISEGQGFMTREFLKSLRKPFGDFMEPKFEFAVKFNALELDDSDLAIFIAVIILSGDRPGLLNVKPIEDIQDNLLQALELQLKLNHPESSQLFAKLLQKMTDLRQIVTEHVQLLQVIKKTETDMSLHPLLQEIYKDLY
Procedure, shortened: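 Cells from the PPARg UAS-bla HEK293H line are plated and incubated 5 h at 37C. Compounds in DMSO are pinned in and left 17 h at 37C. LiveBLAzer B/G substrate is then added for 1 h at room temperature before fluorescence is measured.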

[12] = target: Peroxisome proliferator-activated receptor gamma (Homo sapiens) (UniProt P37231); assay: qHTS assay to identify small molecule antagonists of the peroxisome proliferator-activated receptor gamma (PPARg) signaling pathway (AID 743191; calls by dose curve; further: series mostly up to about 63 µM; nearly all actives have a fitted effect of over 30% in size)
Procedure, shortened: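 GeneBLAzer PPARg UAS-bla HEK293H cells, 5 h post-plating, exposed to compounds 17 h at 37C. LiveBLAzer B/G FRET substrate added for 1 h at room temperature; beta-lactamase reporter read by fluorescence intensity.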

[13] = qHTS assay to identify small molecule antagonists of the peroxisome proliferator-activated receptor gamma (PPARg) signaling pathway - cell viability counter screen (AID 743194); further: nearly all actives have a fitted effect of over 55% in size
Procedure, shortened: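 Cytotoxicity counter screen in PPARg-bla HEK293H cells, same wells as reporter assay. Compounds plus 50 nM rosiglitazone (final) for 17 h at 37 C, then viability read by CellTiter-Glo luminescence.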

[14] = qHTS assay for small molecule agonists of the antioxidant response element (ARE) signaling pathway (AID 743202; active means well fitted activation curve with a large enough effect in the signal ratio in the repeat runs, not every such curve was filed as active; the % refers to the signal ratio)
Procedure, shortened: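 HepG2 ARE-bla reporter line, 2,000 cells/well; 5 h preincubation 37 C/5% CO2; compound (DMSO) 16 h 37 C; B/G FRET substrate 2 h RT; fluorescence intensity.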

[15] = qHTS assay for small molecule activators of the heat shock response signaling pathway - cell viability counter screen (AID 743209); further: nearly all actives have a fitted effect of over 50% in size
Procedure, shortened: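 Cytotoxicity counter screen run in parallel with the HSE beta-lactamase reporter, using the same wells. HeLa HSE-bla cells received compound for 5 h at 37 C; ATP-based CellTiter-Glo luminescence was measured after 30 min at room temperature.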

[16] = qHTS assay for small molecule activators of the heat shock response signaling pathway (AID 743210; active means well fitted activation curve with a large enough effect in the signal ratio in the repeat runs, with a control signal flat, not every such curve was filed as active; the % refers to the signal ratio;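 further: HeLa cells with beta-lactamase reporter driven by heat shock elements; series mostly up to about 63 µM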)
Procedure, shortened: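 Beta-lactamase reporter read-out: FRET substrate fluorescence after 2.5 h at RT, following 5 h compound treatment at 37 C of HeLa cells carrying HSE-driven bla reporter; quantitative HTS format.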

[17] = qHTS assay to identify small molecule agonists of the peroxisome proliferator-activated receptor delta (PPARd) signaling pathway - cell viability counter screen (AID 743211); further: nearly all actives have a fitted effect of over 55% in size
Procedure, shortened: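 Following 5 h plating at 37 C and 5% CO2, PPARd UAS-bla HEK293H cells took up test compounds for 17 h. Viability was quantified by luminescence 30 min after CellTiter-Glo addition at room temperature.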

[18] = qHTS assay to identify small molecule antagonists of the estrogen receptor alpha (ER-alpha) signaling pathway using the BG1 cell line (AID 743080; calls by dose curve;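 further: BG1 cells stimulated with 17beta-estradiol alongside compound; series mostly up to about 70 µM; nearly all actives have a fitted effect of over 25% in size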)
Procedure, shortened: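 Endogenous full-length ER-alpha in BG1-Luc-4E2 cells drives a stably integrated 4×ERE luciferase gene; compounds were tested against 17beta-estradiol over 21.5 h, with luminescence and multiplexed viability fluorescence recorded.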

[19] = qHTS assay for small molecule agonists of the antioxidant response element (ARE) signaling pathway - cell viability counter screen (AID 743203; calls by dose curve; further: nearly all actives have a fitted effect of over 55% in size)
Procedure, shortened: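 Cytotoxicity was tested in parallel with the ARE reporter screen. ARE-bla HepG2 cells were exposed to compounds for 16 hrs, and viability was taken from CellTiter-Glo luminescence.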

Structure (SMILES) | Potency [1] | Potency [2] | outcome [3] | Potency [4] | Potency [5] | Potency [6] | outcome [7] | Potency (Aromatase (Homo sapiens)) | outcome [8] | Potency [9] | outcome [10] | outcome [11] | outcome [12] | outcome [13] | Potency [14] | Potency [15] | outcome [16] | outcome [17] | Potency [18] | outcome [19]
CCCc1ccc(O)c(OC)c1 | inactive | inactive | inactive | inactive | inactive | inactive | inactive | inactive | inactive | inactive | inactive | inactive | inactive | inactive | inactive | inactive | inactive | inactive |  | 
CCc1ccc(CC)cc1 | inactive | inactive | inactive | inactive | inactive | inactive | inactive | inactive |  | inactive | inactive | inactive | inactive |  | inactive | inactive | inactive |  | inactive | inactive
CC/C=C\CCCCCCCCCCOC(C)=O | inactive | inactive | inactive | inactive | inactive | inactive | inactive | inactive | inactive | inactive | inactive | inactive | inactive | inactive | inactive | inactive | inactive | inactive |  | 
CC(C)C[P+](C)(CC(C)C)CC(C)C | inactive | inactive | inactive | inactive | inactive | inactive | inactive | inactive | inactive |  | inactive |  | inactive | inactive | inactive |  |  | inactive | inactive | 
OCCC(F)(F)C(F)(F)C(F)(F)C(F)(F)C(F)(F)C(F)(F)F | inactive | inactive | inactive | inactive | inactive | inactive | inactive | inactive | inactive | inactive | inactive |  | inactive | inactive | inactive |  | inactive | inactive |  | inactive
C[n+]1ccccc1/C=N/O | inactive | inactive | inactive | inactive | inactive | inactive | inactive | inactive | inactive |  | inactive |  | inactive | inactive | inactive | inactive | inactive | inactive | inactive | 
CCOC(=O)CC(C(C)=O)C(C)=O | inactive | inactive | inactive | inactive | inactive | inactive | inactive | inactive | inactive | inactive | inactive | inactive | inactive | inactive | inactive | inactive | inactive | inactive |  | inactive
CCCCCCCCCCCBr | inactive | inactive | inactive | inactive | inactive | inactive | inactive | inactive | inactive |  |  | inactive |  | inactive | inactive | inactive | inactive |  | inactive | inactive
CN(C)CCC[C@@]1(c2ccc(F)cc2)OCc2cc(C#N)ccc21 | inactive | inactive | inactive | inactive | inactive | inactive | inactive | inactive | inactive |  | inactive |  |  | inactive |  | inactive | inactive |  | inactive | inactive
C=COCCCCO | inactive | inactive | inactive | inactive | inactive | inactive | inactive | inactive | inactive | inactive | inactive | inactive |  | inactive |  | inactive |  | inactive |  | inactive
CC(C)(O)c1ccc(C(C)(C)O)cc1 | inactive | inactive | inactive | inactive | inactive | inactive | inactive | inactive | inactive |  | inactive | inactive | inactive |  | inactive |  | inactive | inactive |  | 
NNC(=O)OCc1ccccc1 | inactive | inactive | inactive | inactive | inactive | inactive | inactive | inactive | inactive |  |  | inactive |  | inactive |  | inactive | inactive | inactive | inactive | inactive
CC(=O)c1ccc2ccc3ccccc3c2c1 | inactive | inactive | inactive | inactive | inactive | 8.58 µM (active) | inactive | inactive | inactive | 60.8 µM (active) |  |  | inactive |  | inactive | inactive |  | inactive |  | inactive
N#Cc1ccccc1C#N | inactive | inactive | inactive | inactive | inactive | inactive | inactive | inactive | inactive | inactive | inactive | inactive | inactive | inactive | inactive | inactive | inactive | inactive |  | inactive
CN1CCN(C(=O)C2CCCCC2)CC1 | inactive | inactive | inactive | inactive | inactive | inactive | inactive | inactive | inactive | inactive | inactive | inactive | inactive | inactive | inactive |  | inactive |  |  | inactive
O=C(O)Cc1ccccc1Oc1ccc(Cl)cc1Cl | inactive | inactive | inactive | inactive | inactive | inactive | inactive | inactive | inactive |  |  |  |  |  |  | inactive | inactive | inactive | inactive | inactive
